Assay outcomes as filed in PubChem BioAssay.
ATXN viability – reduces viability in counter-screen for ATXN expression inhibitors; S2 cells (HEK-293 line with an ATXN2-luciferase reporter) viability, CellTiter-Fluor protease fluorescence, 24 h; Potency, µM (highest dose often 56.7 µM), actives largely listed as cytotoxic; actives 0.49% (n = 400,000); note: potency is the fitted concentration of half-maximal effect; nearly all actives have a fitted effect of over 40% in size
DRD3 antagonist – D3 dopamine receptor (human) antagonism; AID 652054; actives 2.5% (n = 360,000); max response, negative = inhibition, %; D3R cells, DiscoveRx beta-arrestin luminescence, antagonist mode; hits give low values; P35462; in the data active = max response below about -50%; inconclusive = no clear call, values can overlap the other calls; note: % is set by controls: 0 for no effect and ±100 for the full control effect
Target sequence (P35462 whole entry, looked up): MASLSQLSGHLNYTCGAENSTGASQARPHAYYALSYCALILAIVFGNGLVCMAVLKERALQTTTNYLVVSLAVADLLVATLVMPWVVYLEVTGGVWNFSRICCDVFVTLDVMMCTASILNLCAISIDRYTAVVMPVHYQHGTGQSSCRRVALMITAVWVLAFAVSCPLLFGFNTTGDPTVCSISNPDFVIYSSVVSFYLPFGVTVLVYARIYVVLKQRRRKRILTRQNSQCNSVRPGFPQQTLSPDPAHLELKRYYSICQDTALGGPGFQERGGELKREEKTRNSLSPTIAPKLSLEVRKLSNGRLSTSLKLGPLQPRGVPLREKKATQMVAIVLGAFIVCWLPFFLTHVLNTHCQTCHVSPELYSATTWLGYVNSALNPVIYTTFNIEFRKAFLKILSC
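Cells plated overnight at 1500 cells/well, then exposed to library compounds with dopamine controls for 90 minutes at 37 degrees C. DiscoveRx reagent added for 30–60 minutes at room temperature; luminescence read, quantitative HTS format.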
IL-1B inflam inh – blocks inflammasome-driven IL-1 beta release; THP-1 LPS/ATP IL-1B secretion, AlphaLISA, 16 h; hits give low values; activity change, % at 57.5 µM; actives 4.7% (n = 360,000); AID 743279; in the data active = activity change below about -50%; inconclusive = mostly about -30% to -49%; note: % is set by controls: 0 for no effect and ±100 for the full control effect
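THP-1 cells pretreated 1 hr with compounds (up to 57.5 uM final), then stimulated with LPS (250 ng/mL final) plus ATP (1.25 mM final); secreted IL-1B measured by AlphaLISA after 16 hr, decreased signal indicating inhibition.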
DRD3 agonist – activates the human D3 dopamine receptor. D3R DiscoveRx beta-arrestin cells, luminescence, 90 min. max activation, %. P35462. actives 0.58% (n = 410,000); in the data active = max activation above about 30%; note: 0% is about no effect
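Agonist-mode cell screen: cells plated at 1500/well and incubated overnight at 37 °C, then exposed to library compounds for 90 min at 37 °C. Detection reagent was added for 30–60 min at room temperature, and luminescence was read.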
Integrin act MD – activators of alpha7 integrin expression for muscular dystrophy | AID 624291 | actives 0.064% (n = 350,000) | alpha7betagal myoblasts, beta-gal FDG fluorescence, 48 h | Potency, µM (top dose mostly 38.3 µM), inactives show top-dose activation, actives largely listed as activators;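 note: potency is the fitted concentration of half-maximal effect; 100% = response of the positive control SU9516; nearly all actives have a fitted effect of over 60% in size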
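alpha7betagal+/- myoblasts (passage 13, 250/well) treated 48 h at 37C with compounds at 1:260 dilution of DMSO stock. Lysed, then beta-galactosidase activity read as FDG fluorescence (ex 480/em 540) after 30 min, with pre-read for autofluorescence.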
ATXN2 expr inh – reduces ATXN2 reporter expression in HEK-293 cells; HEK-293 ATXN2-luciferase reporter, luminescence, 24 h; Potency, µM (doses to about 57 µM), inactives show at the highest dose activity change, negative = inhibition, actives largely listed as inhibitors; actives 0.72% (n = 360,000); AID 1745845; note: potency is the fitted concentration of half-maximal effect; % is set by controls: 0 for no effect and ±100 for the full control effect; nearly all actives have a fitted effect of over 55% in size
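ATXN2-luciferase reporter cells (luciferase flanked by upstream and downstream ATXN2 gene portions) were treated 24 h at 37 °C with compounds at up to 57 uM. SteadyGlo luminescence gave expression; GF-AFC fluorescence gave viability.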
Starred values were filed as active, the others as inactive; i = inactive; ? = inconclusive; . = no result shown; [ ] = remark or other dose. Compounds with a hit are over-represented: about 7% of the library has one in this group of screens. Unless noted, calls come from the whole dose curve; as a rule, active = well fitted curve in the direction sought with a large enough effect; inconclusive = small, poorly fitted or top-dose-only effect, or another doubt; inactive = no such curve, though single readings can be large; an effect the other way counts as inactive or inconclusive.

SMILES	ATXN viability	DRD3 antagonist	IL-1B inflam inh	DRD3 agonist	Integrin act MD	ATXN2 expr inh
COc1ccc(NC2=Nc3ccccc3N3C2=Nc2c(c(C)nn2-c2ccc(C)cc2)C3c2cccnc2)cc1 (stereo not drawn)	i	15	-8	5	2%	-11%
CC(C)(C)c1nc(CN2CCOCC2)ccc1O	i	-18	5	-3	2%	-8%
CC(C(=O)O)n1c2ccccc2c2cn[nH]c(=O)c21 (stereo not drawn)	i	-4	29	12	6%	-3%
COc1ccc(C(=O)CC(Nc2ccc([N+](=O)[O-])cc2)c2ccc(Cl)cc2)cc1 (stereo not drawn)	i	-23	-53*	-27	6%	-32%
C#CCN(C[C@H]1[C@H](OC(=O)NCc2ccco2)[C@H](OC(=O)NCc2ccco2)C[C@H]2C(=O)N(c3ccccc3)C(=O)[C@@H]12)S(=O)(=O)c1ccc(C)cc1	i	12	-8	3	17%	20%
Cc1nn(C)c(Nc2ccc(Br)cc2)c1Br	i	1	-55*	2	-39%	-17%
COC(=O)[C@@]1(Cc2ccc(F)cc2)[C@H]2c3cc(C(=O)N(C)C)n(Cc4cc(F)cc5c4OCOC5)c3C[C@H]2CN1C(=O)c1ccccc1	?	-2	?	-3	.	-16%
COc1cc2c(cc1OC)C(c1cc(Br)ccc1F)N(C(=O)CCl)CC2 (stereo not drawn)	?	-87*	-71*	-2	-58%	.
CCc1nnc(NS(=O)(=O)c2ccc(Nc3ccc([N+](=O)[O-])c4nonc34)cc2)s1	.	-63*	-20	-11	?	-12%
O=C(CCl)N1CCN(S(=O)(=O)c2ccc3c(c2)CCC3)CC1	.	?	-67*	-6	-52%	?
N=C(N)SCc1ccc(Cl)cc1Cl	?	-18	-101*	1	-29%	.
Cc1cccc(C(=O)OCC(=O)NC2CCCCCCC2)c1	i	?	-8	5	19%	-11%
Cc1ccc2oc(C(Cl)(Cl)Cl)cc(=O)c2c1	?	7	-100*	-2	-10%	?
CN(CCN1CCc2ccccc2C1)Cc1nc(Cc2ccccc2F)no1	i	-59*	26	-17	3%	17%
CN(C)CCNC(=O)c1cccc2nc3cccc(F)c3nc12	?	-18	-116*	3	-55%	8.9µM*
O=C(NCC[C@H]1CC[C@H](NS(=O)(=O)c2ccc(F)cc2)[C@@H](CO)O1)c1ccc2c(c1)OCO2	.	-11	-4	-9	.	.
Cc1cccc(C)c1OCC(N)C(C)C (stereo not drawn)	i	-4	-57*	0	.	0%
O=Cc1ccc(N2CCCCC2)cc1	i	10	1	4	-10%	-15%
O=C(Nc1ccccc1)N1CCC(n2c(=O)[nH]c3ccccc32)CC1	i	-7	-6	1	6%	-2%
CCOC(=O)C1CCN(C2=C(NS(=O)(=O)c3ccc(Br)cc3)C(=O)c3ccccc3C2=O)CC1	18µM*	-18	12	-12	4%	.
CCOC(=O)C(C)(C)NS(=O)(=O)c1ccc(Cl)c([N+](=O)[O-])c1	i	4	-93*	-1	-47%	-1%
O=S(=O)(c1ccc(Cl)cc1)N1CCC(O)(CN2CCN(Cc3ccccc3)CC2)CC1	i	-6	-53*	-9	-4%	?
CN(C(=O)C=Cc1ccco1)c1ccccc1	i	-28	-5	-4	3%	1%
O=C(CN1C(=O)c2cccc3cccc(c23)C1=O)NCCCO	i	3	-13	1	-37%	0%
CCNC(C(=O)c1c[nH]c2c(CC)cccc12)c1ccccc1 (stereo not drawn)	?	-14	-57*	-15	-35%	-25%
SMILES	ATXN viability	DRD3 antagonist	IL-1B inflam inh	DRD3 agonist	Integrin act MD	ATXN2 expr inh
CN(C(=O)CSc1nc(-c2ccc(C(C)(C)C)cc2)c(C#N)c(=O)[nH]1)C1CCCCC1	?	3	0	-2	?	-25%
Cc1ccc(NC(=O)c2nnn(-c3ccc4c(c3)OCCO4)c2N)cc1	?	-8	-90*	-6	24%	24%
Cc1ccc(S(=O)(=O)NC(Cc2c[nH]c3ccccc23)C(=O)O)cc1 (stereo not drawn)	i	-7	10	0	-13%	-7%
CC(=O)Nc1ccc(NC(=O)C(C)OC(=O)CNS(=O)(=O)/C=C/c2ccc(C)cc2)cc1 (stereo not drawn)	i	-54*	-2	2	17%	4%
CC(=O)Nc1ccc2c(=O)n(-c3ccccc3)sc2c1	.	4	-104*	3	-53%	?
CS(=O)(=O)N1CCC(C(=O)Nc2ccc(F)c(Cl)c2)CC1	i	1	-15	2	-7%	7%
CCOC(=O)c1csc(NC(=O)CSc2nnnn2-c2ccc(OC)cc2)n1	i	6	26	12	-4%	-1%
COc1ccc(CCNC(=O)CSc2nc3ccccc3nc2Cc2ccc(C)cc2)cc1OC	i	.	.	2	.	6%
Cc1ccccc1C(=O)NC1CC2CCCC(C1)N2Cc1ccccc1 (stereo not drawn)	i	-85*	?	-18	3%	-11%
O=C(Nc1sc2c(c1C(=O)O)CCC2)c1ccccc1	i	-52*	16	-3	8%	-6%
Cc1ccc(Cl)cc1N1CCN(CC(=O)NC2CCCc3ccccc32)CC1 (stereo not drawn)	i	9	-9	-1	-40%	-13%
CC(C)OC(=O)NC(c1ccccc1)C(Cl)(Cl)Cl (stereo not drawn)	i	-50*	-5	4	?	-20%
Cn1c(CNC(=O)c2ccc3c(c2)OCO3)nnc1SCC(=O)Nc1ccc(F)cc1	i	-3	3	-3	-55%	-20%
CCNC(=S)NNC(=O)c1cc(-c2ccc(OC)cc2)nc2ccccc12	i	-6	-4	2	-6%	-28%
Cn1cc(C(=O)N/N=C/C(Br)=C\c2ccccc2)ccc1=O	i	-13	-98*	-4	-75%	-21%
CN(C)CCCN(C(=O)COc1ccccc1)c1nc2ccc(F)cc2s1	i	-6	-8	-10	16%	.
O=C(Nc1sc2c(c1C(=O)O)CCC2)c1cccs1	i	-9	-4	-7	6%	20%
CC(C(=O)NCC1(c2ccccc2)CCCC1)N1CCCC1 (stereo not drawn)	i	-17	-25	-3	-26%	-5%
O=C(CCN1CCCCC1)c1ccc2c(c1)OCCO2	i	?	-86*	-33	-59%	28%
Cc1nc(SCC(=O)NCc2ccco2)c2c3c(sc2n1)CCCC3	i	13	-9	2	-16%	-26%
